Data on 23 molecules can be found in PubChem BioAssay AID493194 (Broad Institute, 2011).

Potency and affinity values are given separately. Inconclusive results are not listed. Values without a mark were called inactive.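 Rule for the calls: active = a valid curve of falling signal whose half-effect concentration is at most ten times the top tested dose; inconclusive = flat curve at 30 to 70% inhibition, or poor fit; inactive = signal rise, flat within 30%, or potency beyond limit.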

The target of the test is Scavenger receptor class B member 1 (Mus musculus) (UniProt Q61009). The test can be described thus: mouse SR-BI DiI-HDL uptake blockers – ldlA[mSR-BI] cells, fluorescence, cherry pick, dose response (AID 493194).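 Note: CHO cells lacking LDL receptor and overexpressing mouse SR-BI; cellular uptake of fluorescently labeled HDL measured as cell fluorescence; 0% = median of neutral control wells and -100% = median of positive control wells.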 The note with it: CHO ldlA[mSR-BI] DiI-HDL uptake fluorescence, 3 h; series mostly up to 35 µM; activity change, negative = inhibition: at the top concentration.
Scavenger receptor class B member 1 (Mus musculus), sequence (Q61009 whole entry, looked up): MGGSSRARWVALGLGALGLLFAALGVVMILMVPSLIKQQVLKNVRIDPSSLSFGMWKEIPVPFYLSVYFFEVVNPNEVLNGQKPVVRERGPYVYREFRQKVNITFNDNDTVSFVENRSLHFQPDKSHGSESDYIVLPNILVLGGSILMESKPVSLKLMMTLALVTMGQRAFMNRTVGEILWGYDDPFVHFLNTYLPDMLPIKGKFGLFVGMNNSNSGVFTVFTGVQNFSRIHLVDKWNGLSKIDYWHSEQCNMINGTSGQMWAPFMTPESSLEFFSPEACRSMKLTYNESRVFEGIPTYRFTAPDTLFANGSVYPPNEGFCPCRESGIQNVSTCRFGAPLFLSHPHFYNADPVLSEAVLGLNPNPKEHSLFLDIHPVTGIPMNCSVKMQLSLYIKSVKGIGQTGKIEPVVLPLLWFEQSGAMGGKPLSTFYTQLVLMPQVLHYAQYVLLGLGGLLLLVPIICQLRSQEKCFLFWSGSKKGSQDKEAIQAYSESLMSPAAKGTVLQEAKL
Turning to `O=C(Cc1cccs1)NCCSc1c(-c2ccc(Cl)cc2)[nH]c2ccccc12`, the “activity change, negative = inhibition” value was -31.7%.

Regarding `Cc1c(Cl)cccc1S(=O)(=O)N1CCC(C(=O)NNC(=O)C2CC2)CC1`, the “activity change, negative = inhibition” value was -7.02%.

Take `CNc1nc(-c2ccc3c(c2)CCN3C(=O)c2ccc(F)cc2)cs1`: the “activity change, negative = inhibition” value was -14.7%.

For `Cc1nn(Cc2ccccc2)c(C)c1NC(=O)c1cc2nc(-c3ccco3)cc(C(F)(F)F)n2n1`, the “activity change, negative = inhibition” value was -9.64%.

Consider `COc1ccc(CN2CCN(C(=O)c3ccc(S(=O)(=O)NCc4ccco4)cc3)CC2)cc1`, for which the “activity change, negative = inhibition” value is -6.51%.

For `CCOC(=O)C1CCN(C(=O)Cn2cnc3sc(C)c(S(=O)(=O)N4CCC(C)CC4)c3c2=O)CC1`, the “activity change, negative = inhibition” value is -14%.

As for `Cc1cccc(-c2ccc3c(c2)C2CC3CCN2C(=O)OCc2ccccc2)c1` (stereo not drawn), the “activity change, negative = inhibition” value is -7.63%.

For the molecule `Cc1cc(=O)oc2cc(OCC(=O)N3CCN(C(=O)C4COc5ccccc5O4)CC3)c(Cl)cc12` (stereo not drawn), the “activity change, negative = inhibition” value was -16.1%.

For `Cc1ccc(NC(=O)CSc2nnc([C@H](C)NC(=O)OC(C)(C)C)o2)c(C)c1`, the “activity change, negative = inhibition” value is -7.58%.

For `O=C(Nc1ccn(Cc2c(F)c(F)c(F)c(F)c2F)n1)c1ccc(COc2ccccc2Cl)cc1`, the “activity change, negative = inhibition” value was 57.4%.

In the case of `CC(=O)Nc1ccc(S(=O)(=O)Nc2cc(C)c(-n3nc4ccccc4n3)cc2O)cc1`, the “activity change, negative = inhibition” value was 28.9%.

On to `O=C(c1ccc(S(=O)(=O)NCc2ccco2)cc1)N1CCN(Cc2ccccc2F)CC1`, for which the “activity change, negative = inhibition” value was -13.8%.

Regarding `COc1ccc2c(c1)-c1c(sn(-c3ccc(OC)c(OC)c3)c1=S)C(C)(C)N2`, the “activity change, negative = inhibition” value was -50.3%.

For the molecule `O=C(NCc1ccccc1Cl)C1CCN(C(=O)c2sccc2-n2cccc2)CC1`, the “activity change, negative = inhibition” value is -19.4%.

Regarding `Cc1ccccc1C(=O)Nc1cc(NC(=O)c2ccccc2C)cc(C(=O)O)c1`, the “activity change, negative = inhibition” value is 30.6%.

Regarding `CC(CCc1ccccc1)NC(=O)C1CCN(C(=O)c2sccc2-n2cccc2)CC1` (stereo not drawn), the “activity change, negative = inhibition” value was 44.4%.

For the molecule `O=C(NCCn1cc(SCc2ccccc2)c2ccccc21)c1c(F)cccc1F`, the “activity change, negative = inhibition” value is -20%.

`Cc1ccccc1-c1cc(C(=O)NCc2cccc(Br)c2)nn1CC1CC(c2cccc([N+](=O)[O-])c2)=NO1` (stereo not drawn): the “activity change, negative = inhibition” value was 17.5%.

With `COc1ccc(C2/C=C\CN(S(=O)(=O)c3ccc(C)cc3)CC(=O)N2Cc2cccc(F)c2)cc1` (stereo not drawn), the “activity change, negative = inhibition” value is -0.778%.

With `Cc1ccc(S(=O)(=O)NCc2ccc(C(=O)NCCc3ccc(S(N)(=O)=O)cc3)cc2)cc1`, the “activity change, negative = inhibition” value was -30.5%.

In the case of `O=C(NCC1CCCO1)c1ccc2c(c1)N(Cc1ccc(F)cc1Cl)C(=O)CS2` (stereo not drawn), the “activity change, negative = inhibition” value is 0.105%.

For `CC(C)c1nnc(NC(=O)CCC(=O)N2CCN(C3c4ccccc4-c4ccccc43)CC2)s1`, the “activity change, negative = inhibition” value is 16.2%.

In the case of `Cc1sc(NC(=O)Cc2ccc3c(c2)OCO3)nc1-c1ccc2c(c1)CCN2C(=O)c1cccc(F)c1`, the “activity change, negative = inhibition” value is -23.7%.
